Test results: PubChem BioAssay AID485364 (National Center for Advancing Translational Sciences (NCATS), 2010)
Screen size: about 360,000 compounds; about 11,000 (3.1%) were called active. Another 4% or so got no clear call; they are omitted. The sample as a whole holds a higher share of actives than the screen did. A number with no mark means an inactive call. Calls come from the whole dose curve; as a rule, active = well fitted inhibition curve with a large enough effect; inconclusive = small, poorly fitted or top-dose-only effect; inactive = no such curve, though single readings can be large or run the other way.

Each compound was assayed against Schistosoma mansoni thioredoxin glutathione reductase (TGR) (UniProt Q962Y6) (assay: qHTS Assay for the Inhibitors of Schistosoma Mansoni Peroxiredoxins). Settings: purified TGR, DTNB reduction, TNB absorbance 405 nm; series mostly up to 114 µM; activity change, negative = inhibition: at the top concentration.
From the text: Schistosomiasis is a major neglected tropical disease that currently affects over 200 million. It is caused by different species of flatworms, such as Schistosoma mansoni. Over the last century, drugs to treat the disease have evolved from potassium antimonyl tartrate, artemisinin, oxamniquine, to praziquantel, with praziquantel remaining the universally-used single drug of choice over the past three decades. However, transmission rates have changed little with praziquantel, and there is evidence for the development of drug resistant parasites. Because there is currently no suitable alternative therapy available, there is an urgent need to identify new targets and drugs for schistosomiasis treatment. Thioredoxin glutathione reductase (TGR), one uniquely positioned S. mansoni enzyme, has been identified as a major component of the worms' distinct and compressed antioxidant "firewall". TGR is a multifunctional enzyme that catalyzes the interconversion between reduced and oxidized forms of both glutathione (GSH) and thioredoxins, thus making it an attractive new antiparasitic target. Recently, a quantitative high-throughput screen of the NIH Molecular Libraries Small Molecule Repository (MLSMR, ~71K at the time of the screen in 2007) was performed using an assay that targeted both TGR and peroxiredoxin2 (Prx2, an H2O2-reducing enzymatic component of the S. mansoni redox "firewall") by following the decrease of NADPH fluorescence. […] Additional mechanistic link between exogenous NO donation and parasitic injury for the oxadiazole-2-oxide class of compounds was also expanded and better defined. Although the screen addressed both TGR and Prx2, the assay required post-screen target deconvolution for further characterization of the actives. In addition, the fluorescence assay was also subject to fluorescence interference from compound library members. We have developed a 1536-well-based kinetic HTS assay to address TGR alone. The assay followed the reduction of 5, 5'-dithiobis (2-nitrobenzoic acid) (DTNB) (Ellman's reagent) by NADPH and measured the increase in absorbance at 412 nm of the reaction product, TNB. […] This assay format can be used to screen the current MLSMR collection (with >300K compounds available) to find novel TGR inhibitors. Furoxan is a good choice to serve as a positive control in the primary HTS assay.
Three microliters of reagents (100 uM NADPH and 20 nM TGR or 100 uM NADPH as no-enzyme control) were dispensed into 1,536-well black clear-bottomed plates. Compounds (23 nL) were transferred via Kalypsys pin tool equipped with 1536-pin array (10 nL slotted pins, V&P Scientific, San Diego, CA). The plates were then be incubated for 15 min at room temperature, and 1 uL aliquot of 500 uM NADPH were added, immediately followed by a 1 uL aliquot of 15 mM DTNB to start the reaction. The plate was transferred to a ViewLux high-throughput CCD imager (Perkin-Elmer, Wellesley, MA) where kinetic measurements of the TNB absorbance were acquired using a 405 excitation filter. Throughout the screen, reagent bottles and all liquid lines were made light-tight to minimize reagent degradation. All screening operations were performed on a fully integrated robotic system (Kalypsys, San Diego, CA) containing one RX-130 and two RX-90 anthropomorphic robotic arms (Staubli, Duncan, SC). Library plates were screened starting from the lowest and proceeding to the highest concentration, and a "double-dipping" step of the highest concentration was required to access higher concentrations of compounds. Vehicle-only plates, with DMSO being pin-transferred to the entire column 5-48 compound area, were inserted uniformly at the beginning and the end of each library in order to monitor for and record any shifts in the background, which can be affected by reagent dispensers or loss in enzyme activity overtime. […]
% is set by controls: 0 for no effect and ±100 for the full control effect; potency is the fitted concentration of half-maximal effect.
Note: nearly all actives have a fitted effect of over 60% in size.

Row | Compound | activity change, negative = inhibition | Potency
1 | CCN(CC)S(=O)(=O)c1ccc2c(c1)nc(CN(C)C(=O)Nc1ccc(Cl)cc1)n2C | 4.09% | 
2 | CCOC(=O)c1cc2c(=O)n3ccccc3nc2n(CC2CCCO2)c1=NC(=O)c1ccc(C(C)(C)C)cc1 (stereo not given) | 1.91% | 
3 | CC(=O)Nc1ccc2nc(SCCOc3cc(C)cc(C)c3)sc2c1 | -10.3% | 
4 | CN1CCN(C(=O)C2=C[C@H](c3ccc4c(c3)OCO4)C[C@H](OCc3ccc(CO)cc3)O2)CC1 | -1.84% | 
5 | N#CCCN1CCN(S(=O)(=O)c2ccc(S(=O)(=O)N3CCCC3)cc2)CC1 | 5.99% | 
6 | Cc1ccc(NC(=O)Cn2c(=O)n(-c3ccccc3)c(=O)c3c4c(sc32)CCCC4)cc1 | 5.28% | 
7 | CCOc1ccc(C2C(=O)N(C3CCCCC3)CC(=O)N2CCC2=CCCCC2)cc1OC (stereo not given) | 18.3% | 
8 | COc1ccc(N2CCN(C(=O)c3c(C)oc4nc(C)nc(N5CCCC5)c34)CC2)cc1 | -2.25% | 
9 | CC1Cc2cc(/C(O)=C3\C(=O)C(=O)N(CCN4CCOCC4)C3c3ccccc3F)ccc2O1 (stereo not given) | -26.7% | 
10 | Cc1ccccc1CS(=O)(=O)CC1Nc2ccc(C(=O)NCc3ccc(Cl)cc3)cc2NC1=O (stereo not given) | -2.2% | 
11 | CCOC(=O)C1CCN(c2nc3c(S(=O)(=O)c4ccc(CC)cc4)nnn3c3ccc(Cl)cc23)CC1 | 2.89% | 
12 | Cn1c(SCC(=O)c2cccs2)nnc1-c1ccco1 |  | 44.7 µM (active)
13 | COc1ccc(Cl)cc1N(C)C(=O)c1cc2c(=O)oc3ccc(C)cc3c2s1 | -4.63% | 
14 | CN(Cc1ccccc1)C(=O)CCS(=O)(=O)c1cc(Br)cc2c1N(C(=O)C1CC1)CC2 | -20.2% | 
15 | N#Cc1nc(/C=C/c2ccc(F)cc2)oc1NC1CCCCC1 | -2.25% | 
16 | CCOc1ccc(N2C(=O)CN(c3cccc4ccccc34)C2=S)cc1 | -0.257% | 
17 | COc1cccc(C(=O)N(Cc2cccc(Cl)c2)Cc2ccco2)c1 | 8.76% | 
18 | O=C1C(=O)N(CC2COc3ccccc3O2)c2ccccc21 (stereo not given) | 5.93% | 
19 | COc1ccc(S(=O)(=O)N2CCC(C(=O)N3CCOCC3)CC2)cc1OC |  | 79.4 µM (active)
20 | CCOC(=O)C1=C(O)/C(=C/c2cc(C)n(-c3ccccc3)c2C)N=C1C |  | 28.2 µM (active)
21 | COc1ccc(CCNC(=O)CCCCn2c(=O)c3ccccc3n(Cc3ccccc3C)c2=O)cc1OC | 3.57% | 
22 | Cc1ccc(C(=O)Oc2ccc(C(=S)N3CCOCC3)cc2)cc1 | -7.9% | 
23 | Cc1ccc(C)n1NC(=O)c1ccc([N+](=O)[O-])cc1 | -23.3% | 
24 | CCC(C)Nc1oc(-c2ccc(COc3ccc(Cl)cc3)o2)nc1C#N (stereo not given) | 8.56% | 
25 | Clc1ccccc1CSc1nnc(-c2ccco2)c(-c2ccco2)n1 |  | 7.94 µM (active)

Row | Compound | activity change, negative = inhibition | Potency
26 | CN(C)Cc1c(C#N)c2ccccc2n1C | 3.62% | 
27 | O=C(Nc1ccc(C(=O)O)cc1)/C(=C\c1ccccc1)NC(=O)c1ccc(Br)cc1 | 0.921% | 
28 | COc1ccccc1C(=O)Nc1ccc(OCc2nnc3c4ccccc4c(C)nn23)cc1 | -1.05% | 
29 | O=Cc1c(N2CCN(c3cccc(Cl)c3)CC2)nc2ccccn2c1=O | 3.7% | 
30 | Cc1ccccc1N1C(=O)C2ON(c3ccccc3)C(c3ccncc3)C2C1=O (stereo not given) |  | 44.7 µM (active)
31 | Cc1nn(C(C)C(=O)Nc2ccc(C(C)C)cc2)c(=O)c2c1sc1ccccc12 (stereo not given) | -4.07% | 
32 | CCC(=O)N1CCc2cc(Br)cc(S(=O)(=O)Nc3ccc(C)cc3C)c21 | 6.97% | 
33 | CCOC(=O)C(=CNc1cccc(C)n1)C(=O)OCC | 6.03% | 
34 | COc1ccc(CCNc2nc(-c3ccc(F)cc3)cc(C(F)(F)F)n2)cc1OC | 7.8% | 
35 | COc1ccc(OC)c(NC(=O)C2CCCN(S(=O)(=O)c3ccc4c(c3)CCCC(=O)N4)C2)c1 (stereo not given) | 7.2% | 
36 | Cc1cc(C(=O)Nc2cccc(C(F)(F)F)c2)c2c(C)nn(-c3cccc(F)c3)c2n1 | 2.25% | 
37 | CCO[C@H]1OC(C(=O)O)=C[C@@H](C2CCCCC2)[C@@H]1CCCO | -1.63% | 
38 | Cc1ccc(C(=O)N2CC(=O)Nc3ccccc32)o1 | -3.55% | 
39 | O=C(NN1C(=O)C2C3C=CC(C3)C2C1=O)c1ccco1 (stereo not given) | -12.2% | 
40 | CCCc1cc(=S)n2c([nH]c3ccccc32)c1C#N |  | 0.631 µM (active)
41 | Cc1ccc(C(=O)NC(=S)NCc2cccnc2)cc1 | -28.6% | 
42 | CCOC(=O)c1c(NC(=O)CCl)sc(C(=O)N(CC)CC)c1C |  | 35.5 µM (active)
43 | COc1ccccc1-c1nnc(C2CCN(C(=O)c3ccc(Cl)cc3)CC2)o1 | 1.27% | 
44 | Cc1ccc(Cl)cc1N1CCN(C(=O)c2cnc3c(-c4ccc(F)cc4)c(C)nn3c2C)CC1 | -1.63% | 
45 | CCN1CC(CN(C)Cc2nc(-c3ccc(Cl)cc3)no2)CC1=O (stereo not given) | -4.79% | 
46 | COc1ccc(-c2csc(NC(=O)COC(=O)Cc3ccc(Cl)cc3Cl)n2)cc1 | -8.86% | 
47 | COc1ccc(OCCC(=O)c2ccc(OC)cc2)cc1 |  | 1.78 µM (active)
48 | COc1cc(CN2CCC(n3nccc3NC(=O)CCCc3ccccc3)CC2)ccc1O |  | 44.7 µM (active)
49 | CCN(CC)c1cc(NC2CCCCC2)c2c3c(onc13)-c1ccccc1C2=O | -3.71% | 
50 | CCCN(CCC)CCCNC(=O)Cn1cc2c(n1)-c1c(oc(C(=O)N3CCCC3)c1C)CC2 | -2.8% | 
